Measured values reported in PMC5540273 (PLoS ONE, 2017).

Experiments:
Settings in all cases: concentration: 1 μM, replicates: in singlicate; n = 1
HIPK4 = tested on: HIPK4
HPK1 = tested on: HPK1
HUNK = tested on: HUNK
ICK = tested on: ICK
IGF1R = tested on: IGF1R
IKK-alpha = tested on: T1, IKK-alpha
T1 construct: gene CHUK

IKK-beta = tested on: T2, IKK-beta
T2 construct: gene IKBKB

IKK-epsilon = tested on: T3, IKK-epsilon
T3 construct: gene IKBKE

INSRR = tested on: INSRR
INSR = tested on: INSR
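Further: KINOMEscan kinase panel screen.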

| SMILES | %Inh (HIPK4) | %Inh (HPK1) | %Inh (HUNK) | %Inh (ICK) | %Inh (IGF1R) | %Inh (IKK-alpha) | %Inh (IKK-beta) | %Inh (IKK-epsilon) | %Inh (INSRR) | %Inh (INSR) |
| --- | --- | --- | --- | --- | --- | --- | --- | --- | --- | --- |
| COC(=O)C(Cc1ccccc1)NC(=O)NC1CCN(c2ccnc(Nc3ccc(F)cc3)n2)C1 (stereo not shown) [GSK1379714] | 0% | 51% | 0% | 0% | 8% | 0% | 0% | 34% | 0% | 1% |
| COc1ccc(Nc2nccc(NCCNC(=O)Nc3cc(C)ccc3C)n2)cc1 [GSK1379899] | 0% | 40% | 0% | 18% | 7% | 8% | 9% | 1% | 0% | 0% |
| Cc1cnc(N)c(/C=C/c2cncc(C(=O)NCCc3ccc(Cl)cc3Cl)c2)c1.Cl [GSK190937] | 17% | 45% | 10% | 0% | 8% | 19% | 46% | 29% | 0% | 31% |
| Cc1ccccc1-c1cc(-c2c[nH]nc2-c2ccccn2)ccn1 [GW680061] | 0% | 32% | 27% | 0% | 2% | 46% | 38% | 0% | 0% | 28% |
| Cc1cccc2c(-c3ccncn3)c(-c3ccc(F)cc3)nn12 [GW515532] | 8% | 3% | 0% | 9% | 0% | 37% | 18% | 0% | 16% | 75% |
| COc1nccc(-c2c(-c3ccc(F)cc3)ncn2CCCN2CCOCC2)n1 [SB-282852] | 0% | 21% | 0% | 16% | 0% | 26% | 21% | 8% | 0% | 0% |
| Nc1cccc(-c2ccc3c(N)n[nH]c3c2)n1 [GSK2192730] | 0% | 35% | 0% | 9% | 0% | 0% | 18% | 0% | 0% | 3% |
| COc1ccc(CSc2nnc(-c3ccc4c(c3)CCO4)o2)cc1 | 0% | 0% | 0% | 0% | 0% | 0% | 0% | 0% | 0% | 0% |
| CS(=O)(=O)CCNCc1nc(-c2ccc3ncnc(Nc4ccc(OCc5ccccc5)c(Cl)c4)c3c2)cs1.Cl [GW582764] | 0% | 44% | 5% | 0% | 4% | 28% | 5% | 0% | 0% | 0% |
| O=c1cc(N2CCOCC2)nc2n(Cc3ccccc3F)ccn12 [GSK2297428] | 0% | 34% | 0% | 0% | 7% | 0% | 0% | 0% | 0% | 0% |
| O=C(Nc1n[nH]c2nc(-c3ccco3)c(Br)cc12)C1CCN(Cc2ccccc2)C1.O=C(O)[C@H](O)[C@@H](O)C(=O)O (stereo not shown) [SB-742034] | 1% | 0% | 33% | 22% | 0% | 0% | 26% | 19% | 0% | 12% |
| CC(=O)c1c(C)c2cnc(Nc3ccc(N4CCNCC4)cn3)nc2n(C2CCCC2)c1=O | 8% | 0% | 0% | 0% | 0% | 0% | 0% | 15% | 0% | 0% |
| Cc1ccccc1Cn1ccn2c(=O)cc(N3CCOCC3)nc12 [GSK2269905] | 0% | 32% | 7% | 0% | 2% | 0% | 12% | 0% | 0% | 17% |
| CC(C)c1ccc(O)cc1Nc1ccnc2ccc(C(F)(F)F)cc12 [GW482059] | 10% | 23% | 0% | 0% | 3% | 0% | 0% | 0% | 7% | 0% |
| CC(C)c1cc(-c2ccc3c(N)n[nH]c3c2)nc(N)n1 [GSK2250882] | 30% | 45% | 0% | 0% | 6% | 0% | 4% | 10% | 0% | 4% |
| CNCc1ccc2nc(NC(=O)c3ccc(C(C)(C)C)cc3)cn2c1 | 5% | 12% | 19% | 27% | 0% | 8% | 6% | 15% | 2% | 9% |
| Cc1ccc(NC(=O)Nc2ccc(Cl)c(C(F)(F)F)c2)cc1-c1ccc(C(=O)Nc2ccncc2)cc1 [GSK1398470] | 8% | 56% | 9% | 4% | 26% | 0% | 0% | 29% | 5% | 23% |

| SMILES | %Inh (HIPK4) | %Inh (HPK1) | %Inh (HUNK) | %Inh (ICK) | %Inh (IGF1R) | %Inh (IKK-alpha) | %Inh (IKK-beta) | %Inh (IKK-epsilon) | %Inh (INSRR) | %Inh (INSR) |
| --- | --- | --- | --- | --- | --- | --- | --- | --- | --- | --- |
| Fc1ccc(-c2nc3n(c2-c2ccncc2)CCS3)cc1 [GI98581] | 0% | 44% | 8% | 0% | 17% | 0% | 0% | 0% | 6% | 0% |
| CC[C@@H]1CO[C@H](C(=O)Nc2ccccc2)CN1c1cc(-c2ccc3c(N)n[nH]c3c2)nc(NC)n1 [GSK2376236] | 0% | 15% | 0% | 0% | 0% | 0% | 1% | 6% | 0% | 10% |
| CCn1c(-c2c(N)noc2C)nc2cnccc21 [SB-737856] | 0% | 41% | 0% | 4% | 0% | 7% | 0% | 0% | 0% | 0% |
| Cc1ccc(NC(=O)Nc2ccc(Cl)cc2)cc1-c1ccc(C(=O)Nc2ccncc2)cc1 [GSK1398472] | 0% | 43% | 23% | 17% | 6% | 0% | 8% | 5% | 0% | 0% |
| c1ccc(-c2ccnc3[nH]ccc23)cc1 [SB-693578] | 0% | 48% | 2% | 13% | 14% | 47% | 64% | 0% | 0% | 5% |
| CCn1c(-c2ccccc2)nc2cnccc21 [SB-733416] | 0% | 48% | 0% | 46% | 7% | 37% | 43% | 19% | 2% | 4% |
| O=c1cc(N2CCOCC2)nc2n(Cc3cccc(Cl)c3Cl)c3ccccc3n12 [GSK2299009] | 0% | 19% | 0% | 14% | 5% | 0% | 0% | 37% | 7% | 0% |
| Nc1ncnc2occ(-c3ccc4c(c3)CCN4C(=O)Cc3cc(F)ccc3F)c12 [GSK2645446] | 0% | 31% | 0% | 0% | 0% | 0% | 0% | 41% | 0% | 0% |
| CCc1ccc(-c2ccc3c(c2)-c2n[nH]cc2S(=O)(=O)N3C)cc1 | 23% | 16% | 34% | 0% | 0% | 0% | 0% | 0% | 0% | 0% |
| O=C1NC(=O)C(c2ccc(Cl)cc2)=C1Nc1cccc(Cl)c1 [SB-317651] | 0% | 12% | 0% | 28% | 0% | 0% | 0% | 0% | 0% | 11% |
| COC(=O)C(NC(=O)NC1CCN(c2ccnc(Nc3ccc(F)cc3)n2)C1)c1ccccc1 (stereo not shown) [GSK1379712] | 8% | 51% | 0% | 9% | 5% | 0% | 0% | 32% | 0% | 2% |
| NS(=O)(=O)c1cccc(N/C=C2\C(=O)Nc3ccc(S(=O)(=O)Cc4c(Cl)cccc4Cl)cc32)c1 [GSK398099] | 0% | 49% | 0% | 15% | 0% | 0% | 15% | 26% | 0% | 5% |
| Cc1nccc(-c2c(-c3ccc(F)cc3)ncn2CCCN2CCOCC2)n1.Cl [SB-282975] | 50% | 3% | 16% | 39% | 3% | 14% | 12% | 0% | 11% | 3% |
| COc1cccc(C2=C(Nc3cc(Cl)c(O)c(Cl)c3)C(=O)NC2=O)c1 [SB-390767] | 0% | 43% | 0% | 27% | 5% | 37% | 56% | 0% | 0% | 0% |
| CCCCc1nn2ncccc2c1-c1ccnc(NC2CC2)n1 [GW684374] | 0% | 3% | 2% | 7% | 0% | 0% | 3% | 0% | 0% | 0% |
| COc1ccc(-c2coc3ccc(-c4nnc(C)o4)cc23)cc1 | 8% | 0% | 0% | 0% | 12% | 0% | 0% | 0% | 0% | 14% |
| Cc1c(Cn2c(C)c(C)n3c(=O)cc(N4CCOCC4)nc23)cccc1C(F)(F)F [GSK2328680] | 0% | 33% | 0% | 0% | 0% | 7% | 0% | 0% | 52% | 0% |
